Experimental findings from PubChem BioAssay (NCATS) are described below.

The target in assay [1] is Estrogen receptor (Homo sapiens) (UniProt P03372). The experiment in a line: qHTS assay for small molecule antagonists of estrogen receptor alpha signaling (AID 588513; active = well fitted curve in the direction sought with a large enough effect in the signal ratio, with a control signal flat, not every such curve was filed as active; the % refers to the signal ratio; note: % is set by controls: 0 for no effect and ±100 for the full control effect). In a few lines:
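Fluorescence from CCF4 substrate after 2 h at room temperature gave reporter activity; cells had been exposed to compound and 0.5nM 17-beta-estradiol for 18 h at 37 C. Hill-equation fitting yielded IC50 and maximal response.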

The target is the same in assay [2]. The experiment in a line: qHTS assay for small molecule agonists of estrogen receptor alpha signaling (AID 588514).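 Note: 0% = vehicle only and 100% = reference agonist; nearly all actives have a fitted effect of over 70% in size.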 The gist of the method: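 ER-alpha-UAS-bla GripTite HEK 293 cells in medium with 2% charcoal/dextran-treated FBS were treated with compound titrations at 37 C for 18 hrs; beta-lactamase reporter read by CCF4 fluorescence after 2 hrs at RT.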
(qHTS replaces the single test concentration by a dilution series.)

Assay [3] deals with Peroxisome proliferator-activated receptor gamma (Homo sapiens) (UniProt P37231). The experiment in a line: qHTS assay for small molecule agonists of peroxisome proliferator-activated receptor gamma signaling (AID 588536; active = well fitted curve in the direction sought with a large enough effect in the signal ratio, with a control signal flat, not every such curve was filed as active; the % refers to the signal ratio;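 note: 0% = DMSO basal wells and 100% = rosiglitazone at 2 µM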). In a few lines:
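Ratiometric blue/green fluorescence (405 nm excitation; 460 and 530 nm emission) from CCF4-loaded HEK293 reporter cells serves as signal. Exposure to test compounds lasts 16 h at 37 C in medium containing 1% charcoal/dextran-treated serum.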

The target is the same in assay [4]. Nature of the assay: qHTS assay for small molecule antagonists of peroxisome proliferator-activated receptor gamma signaling (AID 588537; active = well fitted inhibition curve with a large enough effect in the signal ratio, with a control signal flat, not every such curve was filed as active; the % refers to the signal ratio;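 note: reporter cells co-stimulated with 50 nM rosiglitazone agonist during compound treatment; % of control where 0% means no effect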). The gist of the method:
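Step one: plate 3000 HEK293 UAS-bla cells per well in medium with 1% stripped serum and hold 6-6.5 h at 37 C. Step two: add compound and 50 nM agonist for 16 h. Step three: CCF4 loading, fluorescence read.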

Assay [5] deals with Vitamin D3 receptor (Homo sapiens) (UniProt P11473). Nature of the assay: qHTS assay for small molecule antagonists of vitamin D receptor signaling (AID 588541).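 Note: receptor activated by calcitriol during compound treatment; series mostly up to about 77 µM; % is set by controls: 0 for no effect and ±100 for the full control effect.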 The gist of the method:
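VDR-UAS-bla HEK293T cells in 2% charcoal-stripped FBS were stimulated with 1-alpha,25-dihydroxyvitamin D3 (3 nM final) plus compound for 16 h at 37 C. The beta-lactamase CCF4 readout was normalized to 50 nM agonist and DMSO, and Hill fits gave IC50.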

Assay [6] has the same target. Nature of the assay: qHTS assay for small molecule agonists of vitamin D receptor signaling (AID 588543).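 Note: 0% = DMSO basal and 100% = reference agonist control.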 In a few lines:
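Reporter cells (HEK293T, VDR-UAS-bla) were seeded in medium with 2% charcoal-stripped serum and incubated 5 h, then compounds in concentration series were added for 16 h at 37 °C. Stimulation was scaled between DMSO basal and 50 nM 1α,25-dihydroxyvitamin D3.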

The target of assay [7] is Retinoic acid receptor RXR-alpha (Homo sapiens) (UniProt P19793). Nature of the assay: qHTS assay for small molecule agonists of retinoid X receptor alpha signaling (AID 588544).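 Note: 0% = DMSO basal wells and 100% = reference agonist.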
Sequence of Retinoic acid receptor RXR-alpha (Homo sapiens) (P19793 whole entry, looked up): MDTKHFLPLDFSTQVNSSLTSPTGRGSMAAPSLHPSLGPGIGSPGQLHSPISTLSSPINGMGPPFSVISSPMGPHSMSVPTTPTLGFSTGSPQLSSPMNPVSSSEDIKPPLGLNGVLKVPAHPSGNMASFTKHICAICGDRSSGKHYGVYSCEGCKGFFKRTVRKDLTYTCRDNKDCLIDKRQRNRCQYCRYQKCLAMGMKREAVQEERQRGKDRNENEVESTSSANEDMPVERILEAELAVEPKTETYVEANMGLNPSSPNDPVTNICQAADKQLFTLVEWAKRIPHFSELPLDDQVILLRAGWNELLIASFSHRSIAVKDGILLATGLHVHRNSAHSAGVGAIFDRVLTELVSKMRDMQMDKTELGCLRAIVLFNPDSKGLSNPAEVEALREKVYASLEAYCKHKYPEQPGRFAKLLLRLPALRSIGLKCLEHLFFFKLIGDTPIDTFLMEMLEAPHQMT
In assay [8] the target is Thyroid hormone receptor beta (Homo sapiens) (UniProt P10828). The experiment in a line: qHTS assay for small molecule agonists of thyroid hormone receptor beta signaling (AID 588545).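 Note: 0% = DMSO only and 100% = 10 nM T3.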 In a few lines:
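Stimulation of a TR-driven beta-lactamase reporter was quantified in GripTite HEK 293 cells. Compound series ran for 18 hrs; curves were normalized to T3 and DMSO controls and fitted to yield EC50.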

A short description of assay [9]: qHTS assay for small molecule antagonists of retinoid X receptor alpha signaling (AID 588546; active = well fitted inhibition curve with a large enough effect in the signal ratio, with a control signal flat, not every such curve was filed as active; the % refers to the signal ratio;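 note: cells stimulated with 9-cis-retinoic acid as agonist; % is set by controls: 0 for no effect and ±100 for the full control effect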). The conditions noted are these: HEK293T RXRa-UAS-bla, beta-lactamase ratio, antagonist mode; measured here: W530 green channel, cytotoxicity proxy. The gist of the method: (§1)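 Beta-lactamase reporter inhibition, read as CCF4 fluorescence ratio (ex 405, em 460/530 nm) after 2 h at RT. HEK293T UAS-bla cells, 2500/well, were stimulated with 9-cis-RA at 500 or 100 nM final alongside test compound for 18 h at 37 C.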

Assay [10] addresses Retinoic acid receptor RXR-alpha (Homo sapiens) (UniProt P19793). Described as above. To be noted: HEK293T RXRa-UAS-bla, beta-lactamase ratio, antagonist mode. The gist of the method:
as §1

Assay [11] addresses Thyroid hormone receptor beta (Homo sapiens) (UniProt P10828). Nature of the assay: qHTS assay for small molecule antagonists of thyroid hormone receptor beta signaling (AID 588547; active = well fitted inhibition curve with a large enough effect in the signal ratio, with a control signal flat, not every such curve was filed as active; the % refers to the signal ratio;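 note: cells stimulated with 0.4 nM T3 agonist during compound exposure; series mostly up to about 77 µM; % is set by controls: 0 for no effect and ±100 for the full control effect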). The conditions noted are these: TR-UAS-bla HEK293, beta-lactamase ratio, antagonist mode, 18 h. In a few lines:
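TR-UAS-bla GripTite HEK293 cells in 2% charcoal/dextran FBS medium; compounds 0.59 nM to 92 uM with T3 at 0.4nM final, 18 h at 37 C. Beta-lactamase read by CCF4 fluorescence (460/530 nm); Hill fits gave IC50 and efficacy.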

Assay [12] in a line: qHTS assay for small molecule activators of the p53 signaling pathway (AID 651743; active = well fitted activation curve with a large enough effect in the signal ratio, not every such curve was filed as active; the % refers to the signal ratio; note: series mostly up to about 92 µM; % of control where 0% means no effect). To be noted: HCT-116 p53RE-bla, beta-lactamase FRET ratio, 16 h; activation: stronger effect = higher value. The gist of the method: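 HCT-116 p53RE-bla, 4,000 cells/well; 5 h settle; cpd/DMSO 16 h, 37 C; LiveBLAzer B/G 2 h RT; fluorescence intensity.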
Assay [13] can be described thus: qHTS assay for environmental chemicals that activate the Aryl hydrocarbon Receptor (AhR) signaling pathway (AID 651777; active = well fitted curve in the direction sought with a large enough effect; an effect the other way counts as inactive or inconclusive; note: % of control where 0% means no effect; nearly all actives have a fitted effect of over 15% in size). The conditions noted are these: 1A2-DRE human hepatoma cells, luciferase, 24 h; activation: stronger effect = higher value. The gist of the method:
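Luminescence (One-Glo, 30 min, room temperature) reports AhR-driven luciferase in stably transfected human hepatoma cells bearing DRE and CYP1A2 promoter. Cells (1,200/well) were treated with compound for 24 hr at 37 C in qHTS format.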

The target of assay [14] is Peroxisome proliferator-activated receptor alpha (Homo sapiens) (UniProt Q07869). The experiment in a line: qHTS assay for small molecule agonists of the peroxisome proliferator-activated receptor alpha (PPARalpha) signaling pathway (AID 651778; active = well fitted curve in the direction sought with a large enough effect; an effect the other way counts as inactive or inconclusive; note: % of control where 0% means no effect). To be noted: PathHunter PPARalpha complementation, chemiluminescence, 6 h; max response: stronger effect = higher value. The gist of the method: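 Enzyme-fragment complementation assay in which ligand-bound PPARalpha translocates and forms an active enzyme that generates chemiluminescence. Cells were plated overnight, exposed to compound for 6 hr at 37 C, and then given detection reagent for 60 min at room temperature.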
Sequence of Peroxisome proliferator-activated receptor alpha (Homo sapiens) (Q07869 whole entry, looked up, the tested form may be a part): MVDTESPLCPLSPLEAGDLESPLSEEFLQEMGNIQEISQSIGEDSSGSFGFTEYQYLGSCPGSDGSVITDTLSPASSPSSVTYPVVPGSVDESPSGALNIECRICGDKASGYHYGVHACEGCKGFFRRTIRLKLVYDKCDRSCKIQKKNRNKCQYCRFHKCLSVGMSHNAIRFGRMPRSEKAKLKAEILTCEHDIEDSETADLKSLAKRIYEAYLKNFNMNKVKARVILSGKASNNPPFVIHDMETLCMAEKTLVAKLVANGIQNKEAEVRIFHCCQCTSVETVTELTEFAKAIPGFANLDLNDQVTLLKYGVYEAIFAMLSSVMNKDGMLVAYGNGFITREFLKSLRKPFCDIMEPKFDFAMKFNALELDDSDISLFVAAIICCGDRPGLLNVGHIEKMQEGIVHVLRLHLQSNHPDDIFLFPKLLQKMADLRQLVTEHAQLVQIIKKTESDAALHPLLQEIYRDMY

Assay [15] in a line: qHTS assay for small molecule agonists of the antioxidant response element (ARE) signaling pathway measured by Nrf2-dependant transcriptional activity (AID 720636; active = well fitted curve in the direction sought with a large enough effect in the repeat runs; an effect the other way counts as inactive or inconclusive; note: % of control where 0% means no effect). The gist of the method: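 Nrf2-dependent transcription read as ONE-Glo luciferase signal from ARE-luc HepG2 reporter cells after 16 hr compound treatment at 37 C, 5% CO2, in assay medium with 1% dialyzed FBS.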

A short description of assay [16]: qHTS assay for small molecule agonists of the antioxidant response element (ARE) signaling pathway measured by Nrf2-dependant transcriptional activity - cell viability counter screen (AID 720653; active = well fitted curve in the direction sought with a large enough effect in the repeat runs; an effect the other way counts as inactive or inconclusive; note: % is set by controls: 0 for no effect and ±100 for the full control effect). To be noted: ARE-bla HepG2 viability, CellTiter-Glo ATP luminescence, 16 h; max response: stronger effect = lower value. In a few lines:
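ARE-bla HepG2 cells treated with compounds for 16 h at 37C; this counter screen measures viability as intracellular ATP by CellTiter-Glo luminescence after 30 min at room temperature.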

Assay [17] in a line: qHTS assay for cell viability of HEK293 cells (AID 743288; active = well fitted curve in the direction sought with a large enough effect; an effect the other way counts as inactive or inconclusive; note: % is set by controls: 0 for no effect and ±100 for the full control effect; nearly all actives have a fitted effect of over 50% in size). The conditions noted are these: ATP luminescence (CellTiter-Glo), 18 h; max response: stronger effect = lower value. The gist of the method:
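HEK293 parental, 2,000 cells/well; ≥5 h pre-incubation 37 C; pintool compound addition; 18 h, 37 C; CellTiter-Glo 30 min RT; luminescence read.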

Assay [18] is described as follows: qHTS assay for cell viability of the p53RE-bla HCT-116 cell line (AID 743292; active = well fitted curve in the direction sought with a large enough effect; an effect the other way counts as inactive or inconclusive; note: % is set by controls: 0 for no effect and ±100 for the full control effect; nearly all actives have a fitted effect of over 55% in size). The gist of the method:
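ATP-based luminescent viability (CellTiter-Glo, 30 min RT) after 16 h compound treatment at 37 C of p53RE-bla HCT-116 cells, seeded at 4,000 cells/well and rested 5 h before dosing.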

Assay [19] has as its target Peroxisome proliferator-activated receptor delta (Homo sapiens) (UniProt Q03181). The experiment in a line: qHTS assay for small molecule agonists of peroxisome proliferator-activated receptor delta signaling (AID 588534).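 Note: 0% = DMSO basal wells and 100% = positive control agonist at 10 µM.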 The gist of the method: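 Cell-based beta-lactamase reporter assay run in agonist mode: cells seeded and incubated 5 hrs at 37 C, compounds added and incubated 18 hrs at 37 C. CCF4 dye fluorescence read after 2 hrs at RT; EC50 and efficacy from Hill fits.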

In assay [20] the target is Nuclear receptor subfamily 1 group I member 2 (Rattus norvegicus) (UniProt Q9R1A7). The experiment in a line: qHTS assay for small molecule activators of the rat pregnane X receptor (rPXR) signaling pathway (AID 651751; call rule not given here; note: 0% is about no effect). To be noted: rPXR reporter cells, luciferase (One-Glo), 24 h.
Sequence of Nuclear receptor subfamily 1 group I member 2 (Rattus norvegicus) (Q9R1A7 whole entry, looked up): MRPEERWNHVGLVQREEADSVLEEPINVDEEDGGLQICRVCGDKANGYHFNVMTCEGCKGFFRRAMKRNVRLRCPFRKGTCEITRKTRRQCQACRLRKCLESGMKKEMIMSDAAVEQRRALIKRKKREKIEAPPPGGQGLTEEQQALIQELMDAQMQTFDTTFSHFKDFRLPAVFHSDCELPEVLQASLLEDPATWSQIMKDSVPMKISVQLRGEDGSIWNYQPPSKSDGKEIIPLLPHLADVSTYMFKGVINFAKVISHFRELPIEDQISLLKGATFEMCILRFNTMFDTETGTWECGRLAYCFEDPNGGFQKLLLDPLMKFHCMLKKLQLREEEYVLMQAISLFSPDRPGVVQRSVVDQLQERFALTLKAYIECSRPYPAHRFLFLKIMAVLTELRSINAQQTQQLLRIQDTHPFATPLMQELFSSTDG

Values joined by “and” are separate entries in the source; they are usually repeats but may differ in a detail not shown here. Equal values may be shown once. Results filed as inconclusive are left out. Active and inactive are the calls of the source. Unless noted, calls come from the whole dose curve.

Sequence of Vitamin D3 receptor (Homo sapiens) (P11473 whole entry, looked up): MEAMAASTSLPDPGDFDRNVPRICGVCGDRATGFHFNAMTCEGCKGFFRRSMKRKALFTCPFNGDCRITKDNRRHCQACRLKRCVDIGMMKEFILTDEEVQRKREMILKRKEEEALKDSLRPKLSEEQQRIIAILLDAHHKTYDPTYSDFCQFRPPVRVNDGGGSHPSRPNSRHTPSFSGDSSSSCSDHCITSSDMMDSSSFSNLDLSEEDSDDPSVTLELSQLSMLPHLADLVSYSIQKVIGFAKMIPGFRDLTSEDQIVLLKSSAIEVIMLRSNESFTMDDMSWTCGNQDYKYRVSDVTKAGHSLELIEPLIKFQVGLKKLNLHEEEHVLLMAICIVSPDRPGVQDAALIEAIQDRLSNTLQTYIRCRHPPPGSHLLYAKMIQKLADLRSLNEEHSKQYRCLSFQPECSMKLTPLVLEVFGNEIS
Sequence of Peroxisome proliferator-activated receptor delta (Homo sapiens) (Q03181 whole entry, looked up): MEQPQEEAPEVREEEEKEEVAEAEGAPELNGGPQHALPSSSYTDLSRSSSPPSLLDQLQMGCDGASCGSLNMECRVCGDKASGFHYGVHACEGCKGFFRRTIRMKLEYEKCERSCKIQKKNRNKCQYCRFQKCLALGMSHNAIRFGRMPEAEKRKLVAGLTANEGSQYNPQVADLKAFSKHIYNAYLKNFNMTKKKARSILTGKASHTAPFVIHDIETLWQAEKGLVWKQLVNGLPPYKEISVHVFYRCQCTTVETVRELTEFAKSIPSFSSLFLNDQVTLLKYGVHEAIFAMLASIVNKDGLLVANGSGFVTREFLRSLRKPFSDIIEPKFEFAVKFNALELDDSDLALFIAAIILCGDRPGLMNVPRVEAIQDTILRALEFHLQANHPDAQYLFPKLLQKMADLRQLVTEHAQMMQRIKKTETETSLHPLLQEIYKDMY
Sequence of Thyroid hormone receptor beta (Homo sapiens) (P10828 whole entry, looked up): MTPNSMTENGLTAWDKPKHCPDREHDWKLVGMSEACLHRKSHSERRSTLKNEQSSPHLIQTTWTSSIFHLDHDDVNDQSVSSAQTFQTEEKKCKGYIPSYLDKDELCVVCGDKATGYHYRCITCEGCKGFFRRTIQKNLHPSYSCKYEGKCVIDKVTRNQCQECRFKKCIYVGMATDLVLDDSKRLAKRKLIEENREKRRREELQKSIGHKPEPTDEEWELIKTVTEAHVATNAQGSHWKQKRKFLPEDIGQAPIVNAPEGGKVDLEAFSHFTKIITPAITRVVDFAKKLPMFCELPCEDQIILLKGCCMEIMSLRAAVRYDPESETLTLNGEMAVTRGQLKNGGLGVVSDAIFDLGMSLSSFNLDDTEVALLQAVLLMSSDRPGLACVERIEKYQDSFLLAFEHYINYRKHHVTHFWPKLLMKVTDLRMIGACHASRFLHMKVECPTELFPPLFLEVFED
Sequence of Estrogen receptor (Homo sapiens) (P03372 whole entry, looked up): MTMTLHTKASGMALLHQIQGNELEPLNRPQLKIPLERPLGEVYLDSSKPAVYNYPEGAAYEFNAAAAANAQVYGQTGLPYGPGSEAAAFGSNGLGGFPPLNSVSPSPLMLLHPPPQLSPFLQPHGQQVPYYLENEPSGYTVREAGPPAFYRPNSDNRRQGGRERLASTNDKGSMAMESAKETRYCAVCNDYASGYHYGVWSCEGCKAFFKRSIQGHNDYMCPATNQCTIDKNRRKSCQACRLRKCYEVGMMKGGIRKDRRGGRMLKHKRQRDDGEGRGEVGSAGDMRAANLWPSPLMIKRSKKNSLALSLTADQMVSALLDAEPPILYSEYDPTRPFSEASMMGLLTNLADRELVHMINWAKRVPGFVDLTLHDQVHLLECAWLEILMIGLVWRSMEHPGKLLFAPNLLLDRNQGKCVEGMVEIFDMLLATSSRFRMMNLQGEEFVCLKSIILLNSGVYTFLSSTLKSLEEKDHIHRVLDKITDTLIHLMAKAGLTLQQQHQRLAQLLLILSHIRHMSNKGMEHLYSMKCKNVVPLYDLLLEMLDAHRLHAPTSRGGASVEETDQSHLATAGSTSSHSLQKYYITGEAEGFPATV
Sequence of Peroxisome proliferator-activated receptor gamma (Homo sapiens) (P37231 whole entry, looked up): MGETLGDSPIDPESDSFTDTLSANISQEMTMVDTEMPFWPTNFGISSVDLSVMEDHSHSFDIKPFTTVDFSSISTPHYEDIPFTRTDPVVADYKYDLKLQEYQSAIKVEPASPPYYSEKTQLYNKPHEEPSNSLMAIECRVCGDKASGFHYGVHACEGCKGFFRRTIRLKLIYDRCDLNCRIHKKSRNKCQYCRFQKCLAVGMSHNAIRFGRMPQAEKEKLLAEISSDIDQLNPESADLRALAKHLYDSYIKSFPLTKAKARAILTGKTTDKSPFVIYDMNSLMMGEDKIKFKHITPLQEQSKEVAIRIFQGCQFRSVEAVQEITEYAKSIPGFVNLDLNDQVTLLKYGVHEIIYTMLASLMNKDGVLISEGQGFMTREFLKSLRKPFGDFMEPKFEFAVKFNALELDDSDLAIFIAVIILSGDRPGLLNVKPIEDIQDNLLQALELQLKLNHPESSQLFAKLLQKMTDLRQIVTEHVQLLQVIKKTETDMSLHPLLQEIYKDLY

On to `Clc1ccc([C@]2(Cn3cncn3)C[C@H](Br)CO2)c(Cl)c1`, for which the Potency entry in assay [1], in [2], in assay [3], in assay [4], in assay [5] and in [7] was “inactive” in each case. For the same molecule, the Potency result in [8], in assay [15] and in [18] was “inactive” throughout. In addition, the result in assay [6] was inactive. The max response was -15.4% and -0.171% in assay [9]; -14.1% (inactive) and -9.34% (inactive) in assay [10]; -0.439% (inactive) and 5.59% (inactive) in [14]; -1.87% (inactive) and -2% (inactive) in [16]; -7.75% (inactive) and -8.79% (inactive) in assay [17]. Further, the activity change % (negative = inhibition) in assay [11] is 0.44% (inactive). Further, the activation in assay [12] was -0.748% (inactive) and 2.17% (inactive); in assay [13], -0.98% (inactive) and 1.78% (inactive).

As for `Cc1c(F)c(F)c(COC(=O)C2C(/C=C(\Cl)C(F)(F)F)C2(C)C)c(F)c1F` (stereo unspecified), the Potency entry in [1], in [2], in assay [3], in assay [4], in [5] and in assay [7] was “inactive” throughout. For the same molecule, the Potency result in [8], in [15] and in assay [18] was “inactive” throughout. For the same molecule, the outcome in assay [19] and in assay [6] was inactive. Further, the max response in assay [9] was -8.23%; in assay [10], 12% (inactive); in assay [14], -0.765% (inactive); in assay [16], -20.4% (inactive); in assay [17] it was -6.4% (inactive); in [20], -1.61% (inactive). Besides, the activity change % (negative = inhibition) in assay [11] is 16.3% (inactive). Moreover, the activation in assay [12] was -3.48% (inactive); in assay [13] it was 0.802% (inactive).

As for `C=CC1(C)OC(=O)N(c2cc(Cl)cc(Cl)c2)C1=O` (stereo unspecified), the Potency entry in [1], in [2], in assay [3], in [4], in [5] and in assay [15] was “inactive” each time. In addition, the Potency entry in assay [18] was “inactive”. Also, the result in assay [19] and in assay [6] was inactive. The max response in [9] was -0.794%; in [10], -13.3% (inactive); in assay [14] it was -2.56% (inactive); in assay [16] it was -7.58% (inactive); in assay [17] it was -8.07% (inactive); in assay [20] it was -0.0091% (inactive). In addition, the activation in [13] was -0.237% (inactive).

For `CN(C)c1nc(=O)n(C2CCCCC2)c(=O)n1C`, the Potency result in assay [1], in assay [2], in assay [3], in assay [4], in [5] and in assay [7] was “inactive” throughout. The Potency result in [15] and in assay [18] was “inactive” each time. In addition, the molecule was called inactive in [19] and in assay [6]. Besides, the max response in assay [9] is -2.46%; in [10] it was -11.2% (inactive); in assay [14], 0.605% (inactive); in assay [16], 8.36% (inactive); in [17] it was -6.56% (inactive); in assay [20], 1.22% (inactive). Moreover, the activity change % (negative = inhibition) in assay [11] is -5.49% (inactive). In addition, the activation in [13] is 0.25% (inactive).

With `CCOP(=O)(O)C(N)=O`, the Potency result in assay [1], in assay [2], in assay [3], in assay [4], in assay [5] and in [7] was “inactive” each time. The Potency result in assay [8], in assay [15] and in assay [18] was “inactive” each time. Moreover, the outcome in [19] and in assay [6] was inactive. The max response was -9.11% in assay [9]; -9.79% (inactive) in assay [10]; -1.31% (inactive) in assay [14]; -6.84% (inactive) in assay [16]; -8.79% (inactive) in assay [17]; -2.01% (inactive) in assay [20]. Further, the activity change % (negative = inhibition) in [11] is -0.728% (inactive). Moreover, in assay [13], the activation was -2.02% (inactive).
